This note sets out measurements from PubChem BioAssay (NCI).

This is part of a sample that, as a whole, favours compounds with a hit. Of some 83,000 tested, about 20% had one in any assay.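 Single-dose data. Exposure time 48 hours. Values below 10 considered active.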 Values without a mark were called inactive. The source made the active and inactive calls.

What all share (assay): NCI-60 one-dose screen, 48 h (100 = growth as untreated, 0 = no growth, -100 = all killed)
Common to all, as to details: 10 µM unless noted

For assay [1], the system named is T-47D breast.
Assay [2] relates to BT-549 breast.
Assay [3] deals with MDA-MB-435 melanoma.
Assay [4] has as its system SW-620 colon.
Assay [5] relates to MCF7 breast.
Assay [6] deals with HCT-116 colon.
Assay [7] deals with HCC-2998 colon.
The test system of assay [8] is KM12 colon.

Turning to `Cc1ccc(-c2nc(C(Cl)Cl)n3nc(-c4ccccc4)cc3n2)cc1`, the growth in assay [1] was -6.55% (active); in assay [2], 70.8%; in assay [3] it was 15.4%; in assay [4] it was -22.4% (active); in assay [5], 18.9%; in assay [6], 9.65% (active). Moreover, the growth was 23.3% in assay [7] and 0.685% (active) in assay [8].
In the case of `C/C(=N/NC(=S)Nc1ccccc1)c1nc2ccc(Cl)cc2[nH]1`, the growth in assay [1] was -68.3% (active); in assay [2] it was -94.9% (active); in assay [3], -84.5% (active); in assay [4], -76.9% (active); in assay [5], -85.4% (active); in assay [6] it was -27% (active). In addition, the growth in assay [7] was -89.9% (active); in assay [8], -82.5% (active).
Consider `Nc1nc(Nc2cc(Cl)cc(Cl)c2)nn1S(=O)(=O)c1ccc2ccccc2c1`, for which the growth in assay [1] was 46%; in assay [2], 90.7%; in assay [3], 77.5%; in assay [4], 67.6%; in assay [5], 32.8%; in assay [6] it was 33.5%. Further, the growth in assay [7] is 68.3%; in assay [8], 21.9%.
`COc1cc(C2NN=C3c4ccccc4CCC32)cc(OC)c1OC` (configuration not stated): the growth in assay [1] is 39.3%; in assay [2] it was 103%; in assay [3], 96.9%; in assay [4], 93.9%; in assay [5], 42.7%; in assay [6], 74.8%. In addition, the growth in assay [7] is 110%; in assay [8], 80.4%.
As for `CCOC(=O)CN1/C(=N/c2sc3c(c2C(=O)OCC)CCN(C(=O)OCC)C3)SC(=O)/C1=C\C(=O)OC`, the growth in assay [1] was 30.8%; in assay [2] it was 89.4%; in assay [3], 99.7%; in assay [4], 71.6%; in assay [5], 49.3%; in assay [6], 71.6%. Moreover, the values for the growth in assay [7] and in assay [8] were 94.4% and 97.4%, respectively.
`CCOC(=O)c1cn2c3c(cccc3c1=O)C(=O)/C(=C/c1cccc(Cl)c1Cl)C2`: the growth in assay [1] was 75.5%; in assay [2] it was 91.6%; in assay [3], 106%; in assay [4], 102%; in assay [5], 96.2%; in assay [6] it was 105%. In addition, the values for the growth in assay [7] and in assay [8] were 100% and 108%, respectively.
For `CC(C)(C)OC(=O)NCCc1ccc(N=C=S)cc1`, the growth in assay [1] is 41.5%; in assay [2] it was 62.3%; in assay [3], 71.3%; in assay [4] it was 71.4%; in assay [5], 52%; in assay [6], 65.5%. Besides, the results for the growth in assay [7] and in assay [8] were 89.9% and 60.8%, respectively.
Consider `COc1cc(/C=C/C(=O)c2ccc(Nc3ncnc4cc(OC)c(OC)cc34)cc2)cc(OC)c1`, for which the growth in assay [1] is 100%; in assay [2], 105%; in assay [3], 51.8%; in assay [4], 109%; in assay [5], 73%; in assay [6], 30.8%. Also, the growth in assay [7] was 106%; in assay [8], 82.9%.
With `CCCCOc1ccc(/C=C2/SC(N3CCOCC3)=NC2=O)cc1OCC`, the growth in assay [1] was 80.6%; in assay [2] it was 83%; in assay [3], 99.6%; in assay [4] it was 96.9%; in assay [5] it was 99.4%; in assay [6] it was 93.2%. In addition, the growth was 109% in assay [7] and 98.7% in assay [8].
`COc1ccc(C2=Nn3c(nnc3-n3nc(C)cc3C)SC2)cc1`: the growth in assay [1] is 77.6%; in assay [2], 18.6%; in assay [3], -16.1% (active); in assay [4] it was 21.7%; in assay [5], 16.9%; in assay [6], 5.57% (active). Also, the growth in assay [7] is 4.24% (active); in assay [8], 10%.
Turning to `COC(=O)C(Sc1ccc(Cl)cc1)C1SC(=S)N(Cc2ccccc2)C1=O` (configuration not stated), the growth is 81.7% in assay [1]; 84.1% in assay [2]; 90.4% in assay [3]; 98.3% in assay [4]; 77.2% in assay [5]; 89.7% in assay [6]. Also, the growth in assay [7] was 103%; in assay [8], 99.6%.
In the case of `O=C(CSc1nc2ccccc2[nH]1)Nc1ccc(-c2nc3ccccc3s2)c(Cl)c1`, the growth in assay [1] is -12.7% (active); in assay [2], 47.4%; in assay [3] it was 13.2%; in assay [4], 22.1%; in assay [5], 6.26% (active); in assay [6], -90.2% (active). Moreover, the growth in assay [7] is 95.3%.
Take `COc1cc(/C=C/C(=O)c2cccc(-n3cc(-c4cc(OC)c(OC)c(OC)c4)[nH]c3=O)c2)cc(OC)c1OC`: the growth was 8.37% (active) in assay [1]; -2.07% (active) in assay [2]; 3.2% (active) in assay [3]; -47.2% (active) in assay [4]; -5.04% (active) in assay [5]; -78.3% (active) in assay [6]. Also, the growth was 23.1% in assay [7] and -83.4% (active) in assay [8].
For the molecule `C=C1C(=O)O[C@H]2[C@H]1CC/C(Cn1cc(-c3cccc(Cl)c3)nn1)=C\CC[C@@]1(C)O[C@@H]21`, the growth is -43.7% (active) in assay [1]; -49.5% (active) in assay [2]; -78.6% (active) in assay [3]; -77.8% (active) in assay [4]; -46.8% (active) in assay [5]; -84.8% (active) in assay [6]. The growth in assay [7] was -85.5% (active); in assay [8], 12.9%.
On to `C=C(C)[C@@H]1C[C@H](O)Cc2cc(F)ccc2N1`, for which the growth in assay [1] is 95.6%; in assay [2], 98.1%; in assay [3], 97.7%; in assay [4], 91.9%; in assay [5], 103%; in assay [6] it was 92.9%. Also, the growth in assay [7] was 118%; in assay [8], 106%.
Regarding `CC(C)CSc1nc(NN)c(C#N)c(-c2ccccc2)n1`, the growth in assay [1] is 87%; in assay [2], 96.2%; in assay [3], 101%; in assay [4] it was 99.3%; in assay [5], 88.2%; in assay [6] it was 95.7%. In addition, the growth in assay [7] is 95%; in assay [8], 81.3%.
